MenB inh = M. tuberculosis MenB inhibitors, primary screen, biochemical, absorbance; 1,4-dihydroxy-2-naphthoyl-CoA synthase (Mycobacterium tuberculosis (strain ATCC 25618 / …; MenB enzyme assay, absorbance read-out; inhibition, % (no concentration beside the values); hit rate 0.43% among 100,000; AID 540299, 2011; in the data active = inhibition above about 21%, passing the limit was not always enough
Target sequence (P9WNP5 whole entry, looked up): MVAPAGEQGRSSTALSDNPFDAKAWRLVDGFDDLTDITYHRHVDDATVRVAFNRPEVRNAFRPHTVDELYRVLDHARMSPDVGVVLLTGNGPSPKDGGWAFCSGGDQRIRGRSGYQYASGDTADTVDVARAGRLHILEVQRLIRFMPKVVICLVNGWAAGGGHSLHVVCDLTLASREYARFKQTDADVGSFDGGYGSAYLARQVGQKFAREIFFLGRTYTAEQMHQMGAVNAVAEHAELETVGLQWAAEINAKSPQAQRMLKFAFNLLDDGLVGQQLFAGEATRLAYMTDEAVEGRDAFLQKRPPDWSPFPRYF
PV pol inh = poliovirus RdRp elongation inhibitors, primary screen, biochemical, fluorescence polarization, total intensity | hit rate 0.66% among 150,000 | % elongation, % (compound at 16.7 µg/mL) | AID 588519, 2011 | poliovirus polymerase elongation; stronger effect = lower value | Genome polyprotein (Poliovirus type 1 (strain Mahoney)), P03300; in the data active = % elongation below about 90%
AID504770 = growth inhibition of E. coli YBA685, primary screen, V. cholerae RctB inhibitors | E. coli YBA685 rctB-dependent plasmid, OD600 growth, 3 h; stronger effect = lower value | AID 504770, 2011 | hit rate 0.27% among 130,000 | z-score (test concentration not listed); in the data active = z-score below about -2, passing the limit was not always enough
MbtI inh = MbtI salicylate synthase inhibitors, primary screen, biochemical, fluorescence intensity | inhibition, % (concentration not given with the values) | P9WFX0 | hit rate 0.89% among 100,000 | purified MbtI enzyme, fluorescence intensity read-out; in the data active = inhibition mostly above about 56%, no sharp cut-off; inactive = mostly below about 77%
* hit, by the source's call; . = no result given. Sampled rows, rich in hits. Any-hit rate of the full collection: about 1.4%.

SMILES	MenB inh	PV pol inh	AID504770	MbtI inh
Cc1cn([C@H]2C[C@H](N=[N+]=[N-])[C@@H](CO)O2)c(=O)[nH]c1=O	1	100	-2.5*	-21
CCn1c2ccccc2c2cc(NC(=O)C(C)OC(=O)c3cccn3C)ccc21 (stereo not drawn)	-14	20*	0.4	17
c1cncc(-c2nnc(-c3cccnc3)nn2)c1	18	66*	-1.3	.
CC(=O)N1C(C(=O)O)Cc2c([nH]c3ccccc23)C1(C)C (stereo not drawn)	-4	105	0	.
CCCCS(=O)(=O)CC(O)CSc1nc(-c2ccc(C)cc2)cc(-c2ccccc2)c1C#N (stereo not drawn)	.	81*	.	.
COC(=O)C(CO)NS(=O)(=O)c1ccc(C)cc1 (stereo not drawn)	.	.	-0.9	.
CCOC(=O)Cc1c(O)c2ccccc2[nH]c1=O	-8	100	-0.75	-55
CCOC(=O)C1=C(C)NC(C(=O)NCc2cccc(OC)c2)CS1 (stereo not drawn)	-2	105	-1.1	1
OCC(O)C(O)C(O)C(O)c1nc2ccccc2[nH]1 (stereo not drawn)	-16	62*	-0.15	-12
CCc1cc2c(C)cc(=O)oc2cc1OCC(=O)NC1CCCCC1	.	98	0.4	18
COc1ccc(OC)c(CNC(=O)CSc2c3c(nc4cc(Cl)ccc24)CCCC3)c1	.	74*	.	.
CCCCC(=O)Nc1nnc(-c2c(C)c(C)cc(C)c2C)s1	.	.	-0.4	.
COC(=O)Nc1sc2c(c1C(=O)OC)CCC2	-21	101	0.65	21
CCC(=O)c1ccccc1OCCCn1cnc2ccccc2c1=O	6	102	-0.15	-8
CN(C)S(=O)(=O)c1ccc(/C(O)=C2\C(=O)C(=O)N(Cc3cccnc3)C2c2cccnc2)cc1 (stereo not drawn)	34*	102	1.2	2
Cc1ccccc1C(=O)NN1C(=O)c2ccccc2C1=O	33*	101	-0.3	-1
CN(C)CCCNc1nn2c(=O)c3ccccc3nc2c2ccccc12	-4	82*	-0.05	-103
NC(=O)C1CCN(Cc2ccccc2)CC1	-1	100	-0.1	-14
Cc1ccc(Nc2nnns2)cc1C	-18	94	-0.95	60*
Cc1ccc(C2=NN=C(NC(=O)CSc3nnc(C)s3)SC2)cc1	8	99	-0.8	84*
O=C(O)c1cc(-c2ccco2)nc2ccc(Br)cc12	0	73*	2	.
CC(C)(C)C(=O)CSc1nc2ccccc2[nH]1	-13	99	-0.65	17
COc1ccc2c(c1)Cc1sc(NC(=O)c3ccccc3)nc1-2	.	.	0.6	.
COC(=O)c1c(NC(=O)CSc2nc(-c3ccco3)cc(C(F)(F)F)n2)sc2c1CCCC2	-5	99	0.1	57*
Cc1cc2nc(-c3ccc(NC(=O)c4ccccc4F)cc3)oc2cc1C	.	24*	.	.
SMILES	MenB inh	PV pol inh	AID504770	MbtI inh
CCn1c(=NC(=O)CSCC(=O)N2CCCc3ccccc32)sc2ccccc21	.	.	-0.45	.
COC(=O)C1=NNC2(c3ccc(C)cc3)C(=O)N(c3ccc(C)cc3)C(=O)C12 (stereo not drawn)	36*	102	1.5	-12
Cn1c(CNC2CCCCC2)nc2ccccc21	.	.	-1.8	.
CC(/C=C/c1ccc2c(c1)OCO2)=N\NC(=O)c1ccccn1	-37	99	0.35	-10
Cc1cc(=O)oc2cc(OCC(=O)O)ccc12	-17	105	0.3	107
Nc1cccc2cccc(C(=O)O)c12	.	89*	-0.8	-7
Cc1cc(C(=O)N2CCCCC2)c2cc(F)ccc2n1	-24	102	1.5	0
Cc1nc(C(=O)Oc2ccc(Cl)cc2)sc1C(=O)Oc1ccc(Cl)cc1	-7	42*	0	55
CCCC(=O)Nc1cc(C(=O)NC2CC2)ccc1S(=O)(=O)c1ccc(C)cc1	.	.	-0.45	.
CSc1nc(-c2ccco2)nn1S(C)(=O)=O	-3	100	2.5	84*
C=C1N(c2cccc(C(F)(F)F)c2)C(=O)OC1(C)C	-65	106	-0.1	-8
Cc1nc2c3ccccc3nc(NNC(=O)CCC(=O)N3CCN(c4cccc(Cl)c4)CC3)n2n1	.	135	.	.
O=C(CCNS(=O)(=O)c1ccccc1F)N1CCN(c2ccccc2Cl)CC1	-19	105	0.3	-22
S=c1[nH]c2ccccc2n1C1CCCCC1	-14	100	0.3	98*
C/C(=N\NC(=Nc1ccccc1)c1ccccn1)c1ccccn1	-79	99	1.3	65*
O=C(O)CCN1C(=O)/C(=C/c2ccccn2)SC1=S	-155	99	0.4	74*
NC(=O)NCC(=O)N1CCN(C(=O)c2ccccc2)CC1	-4	103	-1	-11
CC(C)(/C=N/N(Cc1ccccc1)c1ccccc1)CO	8	108	0.55	8
Cc1ccc(CNC(=O)Nc2cn(CC(C)C)c(=O)c3ccccc23)cc1	.	28*	.	.
C#CCOc1ccc(C2C3=C(CCCC3=O)N(CCC(=O)O)C3=C2C(=O)CCC3)cc1	-179	103	-0.8	25
COc1ccc(-c2cn3cccnc3n2)cc1NC(C)=O	.	.	-1.1	.
CCCCN1C=C(C(=O)OC)C(c2cc(C)ccc2C)C(C(=O)OC)=C1	-49	103	-0.3	-48
Nc1nonc1C(=O)NCCN=Cc1ccccc1O	-9	106	-0.75	6
O=C(CCCn1ncn2c(cc3occc32)c1=O)NC1CCCCCC1	.	.	-0.4	-7
Cc1ccccc1N1C(=O)C=CC1=O	-18	100	0.9	100*
SMILES	MenB inh	PV pol inh	AID504770	MbtI inh
N#Cc1ccccc1S(=O)(=O)NCc1ccco1	14	107	1.5	4
CN(C)S(=O)(=O)c1ccc2oc(=S)[nH]c2c1	-30	88*	1.3	77
N#Cc1ccc(CSc2nnc(-c3cccs3)n2CC2CCCO2)cc1 (stereo not drawn)	-17	107	-2.5*	11
O=C(Nc1cc(C(F)(F)F)cc(C(F)(F)F)c1)C(=S)NCCNc1cccc2ccccc12	-8	71*	0.25	.
O=C1Nc2ccccc2C(=O)C1(O)O	43*	103	1.6	-5
O=c1[nH]nc(SCc2cn3ccccc3n2)c(=O)[nH]1	-11	32*	-2.5	54
Cc1nc(-c2ccc3c(c2)OCCO3)cs1	-13	78*	0.3	92*
CN1CCN(c2ccc(Nc3ccnc4cc(Cl)ccc34)cc2Cl)CC1	0	89*	-0.25	.
CCC1CSC(=Nc2ccc(Cl)c(Cl)c2)N1C(=O)CCc1c(C)[nH]c(=O)c(C#N)c1C (stereo not drawn)	-10	105	-0.35	-13
Cc1ccc(CC(C#N)Sc2nnc(-c3ccc(F)cc3)n2CC2CCCO2)cc1 (stereo not drawn)	-34	105	1	-8
Cc1cccc(-c2nnc(C3CCN(S(=O)(=O)Cc4ccccc4)CC3)o2)c1	-63	98	-0.5	72*
Cc1cc(C(=O)O)no1	32*	101	0.05	3

Assay outcomes as filed in PubChem.
